Results published in PMC4336329 (PLoS ONE, 2015).
Hit rate of the full screen: of about 310,000 compounds, about 14,000 (4.5%) showed an effect of 50% or more. Effects have a minus sign here. Only a selection was taken, and strong results are over-represented in it overall.

Target: human ether-à-go-go-related gene (hERG) potassium channel (human, UniProt Q12809)
Experiment: primary screen, population patch clamp on CHO cells stably expressing hERG; higher = less effect of the substance
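Note: peak tail current of the secondary pulse compared with the same well before compound.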

Chain of human ether-à-go-go-related gene (hERG) potassium channel (Q12809 whole entry, looked up): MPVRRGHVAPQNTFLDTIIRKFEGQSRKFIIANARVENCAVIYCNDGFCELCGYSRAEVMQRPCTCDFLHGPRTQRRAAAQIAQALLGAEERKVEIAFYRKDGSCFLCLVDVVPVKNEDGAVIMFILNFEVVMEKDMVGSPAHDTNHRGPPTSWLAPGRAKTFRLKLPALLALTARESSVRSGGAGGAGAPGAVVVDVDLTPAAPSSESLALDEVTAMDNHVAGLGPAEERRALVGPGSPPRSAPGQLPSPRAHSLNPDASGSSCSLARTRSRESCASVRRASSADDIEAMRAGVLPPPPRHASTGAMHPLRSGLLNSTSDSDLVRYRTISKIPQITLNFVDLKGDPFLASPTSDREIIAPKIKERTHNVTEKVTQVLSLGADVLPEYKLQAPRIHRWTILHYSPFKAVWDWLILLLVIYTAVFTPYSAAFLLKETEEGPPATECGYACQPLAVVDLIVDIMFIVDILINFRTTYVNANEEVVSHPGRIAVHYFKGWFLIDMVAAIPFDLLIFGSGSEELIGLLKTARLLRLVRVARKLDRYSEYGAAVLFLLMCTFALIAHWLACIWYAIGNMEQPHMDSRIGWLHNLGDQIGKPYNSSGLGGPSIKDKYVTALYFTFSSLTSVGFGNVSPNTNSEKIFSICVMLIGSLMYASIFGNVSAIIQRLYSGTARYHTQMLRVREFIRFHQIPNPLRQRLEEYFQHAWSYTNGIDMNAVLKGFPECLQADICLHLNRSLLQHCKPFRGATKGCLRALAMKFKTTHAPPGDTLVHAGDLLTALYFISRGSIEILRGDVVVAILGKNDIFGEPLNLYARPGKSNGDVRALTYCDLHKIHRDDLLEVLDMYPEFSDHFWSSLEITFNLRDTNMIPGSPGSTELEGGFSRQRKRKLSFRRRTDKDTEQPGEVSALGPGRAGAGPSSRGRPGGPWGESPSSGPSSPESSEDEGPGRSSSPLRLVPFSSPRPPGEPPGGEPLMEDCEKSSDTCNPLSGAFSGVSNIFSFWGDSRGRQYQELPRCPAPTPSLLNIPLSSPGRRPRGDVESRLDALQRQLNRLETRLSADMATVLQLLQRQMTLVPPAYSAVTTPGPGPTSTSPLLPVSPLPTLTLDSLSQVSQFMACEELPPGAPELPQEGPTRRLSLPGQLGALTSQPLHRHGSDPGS

Row | Structure (SMILES) | hERG current change (%, negative = inhibition) at 10uM
1 | Cc1ccc(NS(=O)(=O)c2cccc(C(=O)O)c2)cc1S(=O)(=O)N1CCCCC1 | 3.3%
2 | Cc1ccnc(NC(=O)Cc2ccc([N+](=O)[O-])cc2)c1 | -12.4%
3 | O=C(NCc1ccccc1)c1cccc(NS(=O)(=O)c2cccc3cccnc23)c1 | 6.09%
4 | O=C(CCC(=O)N1CCOc2ccc(Cl)cc21)N1CCN(c2ccccn2)CC1 | -57.5%
5 | CN(c1ccc(-c2csc(NC(=O)C3CC(=O)N(Cc4ccco4)C3)n2)cc1)S(C)(=O)=O (centres unmarked) | -19%
6 | Cc1ccccc1-c1cccc([C@@H]2C[C@H]3CN(Cc4cccnc4)C(=O)[C@]34CCCN24)c1 | -59%
7 | CCC(C)(C)NC(=O)c1ccc(Sc2nncn2C)c([N+](=O)[O-])c1 | 3.37%
8 | COc1ccc(CCNc2nc(-c3cccnc3)nc3ccccc23)cc1OC | -1.54%
9 | CCOC(=O)/C(=C/c1ccccc1)NC(=O)c1ccco1 | -7.55%
10 | NS(=O)(=O)c1ccc(CCNC(=O)c2cccc([N+](=O)[O-])c2)cc1 | 11.2%
11 | C/C(=N\Nc1cccc(C(=O)O)c1)c1cc2ccccc2o1 | 9.54%
12 | C=CCNC(=O)C1CCCN(S(=O)(=O)c2ccc(-n3cnnn3)cc2)C1 (centres unmarked) | -27.5%
13 | CC1(C)C2CCC(C2)C1(C)NC(=O)CN1CCCC1.Cl (centres unmarked) | -0.213%
14 | Cc1ccc(NC(=O)COc2ccc(-n3ccnc3)cc2)cc1Cl | -33.6%
15 | COc1ccc(S(=O)(=O)N(CC(=O)NC2CC3CCC2C3)c2ccccc2OC)cc1 (centres unmarked) | -25%
16 | CCC1CCCCN1CCCNC(=O)c1cc2c(Cl)nc3ccccc3c2s1 (centres unmarked) | -76.6%
17 | Cc1cccc(OCC(=O)N2CCOCC2)c1 | 15.5%
18 | NC(=S)N/N=C/c1ccc(C23CC4CC(CC(C4)C2)C3)cc1 | 23.2%
19 | O=C(c1ccc(CS(=O)c2cccc(Cl)c2)o1)N1CCOCC1 (centres unmarked) | 10.8%
20 | Cc1ccc(S(=O)(=O)c2cc3c(=O)n4ccccc4nc3n(Cc3ccco3)c2=N)cc1 | -11.2%
21 | COc1ccc2cc(Br)ccc2c1CC(=O)N(C)C | 10.7%
22 | COc1ccc(CNC(=O)CN(Cc2ccc(C)cc2)C(=O)c2csnn2)cc1 | -36.1%
23 | Nn1c(CSc2nc3ccccc3o2)nnc1CSc1nc2ccccc2o1 | -22.8%
24 | CCn1c(SCC(=O)Nc2ccc(NC(=O)c3ccco3)c(OC)c2)nc2ccccc2c1=O | -20%
25 | O=C(Nc1ccccc1N1CCOCC1)c1ccc2c(c1)C(=O)N(Cc1ccncc1)C2=O | -58.8%
26 | CC(NC(=O)COc1ccccc1)C(c1cccs1)N1CCCC1 (centres unmarked) | -2.64%
